Test results taken from PubChem BioAssay (NCATS).
Inconclusive results are not listed. Calls of active or inactive are those of the source. Calls follow the shape of the dose curve; as a rule, active = well fitted activation curve with a large enough effect in the main read-out, with a control signal flat (not every such curve was filed as active); inconclusive = small, poorly fitted or top-dose-only effect, or effect the other way, or a change in a side signal; inactive = flat fitted curve, though single readings scatter.

molecular target: 3',5'-cyclic-AMP phosphodiesterase 4B (Homo sapiens) (UniProt Q07343); assay: qHTS Assay for Inhibitors of PDE-IV (AID 607); settings: HEK293 ACTOne CNG channel cells, membrane potential fluorescence; series mostly up to 22.9 µM; activation (PDE inhibition): at the top concentration; also: % of control where 0% means no effect
How it was run: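 Live HEK293 cells with a modified cyclic nucleotide-gated (CNG) channel report intracellular cAMP via membrane-potential dye fluorescence (ex 535/em 590 nm). Endogenous PDE-IV was targeted. Compounds were tested at up to 22.9 uM final; RO 20-1724 100 uM served as control.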

Sequence of 3',5'-cyclic-AMP phosphodiesterase 4B (Homo sapiens) (Q07343 whole entry, looked up): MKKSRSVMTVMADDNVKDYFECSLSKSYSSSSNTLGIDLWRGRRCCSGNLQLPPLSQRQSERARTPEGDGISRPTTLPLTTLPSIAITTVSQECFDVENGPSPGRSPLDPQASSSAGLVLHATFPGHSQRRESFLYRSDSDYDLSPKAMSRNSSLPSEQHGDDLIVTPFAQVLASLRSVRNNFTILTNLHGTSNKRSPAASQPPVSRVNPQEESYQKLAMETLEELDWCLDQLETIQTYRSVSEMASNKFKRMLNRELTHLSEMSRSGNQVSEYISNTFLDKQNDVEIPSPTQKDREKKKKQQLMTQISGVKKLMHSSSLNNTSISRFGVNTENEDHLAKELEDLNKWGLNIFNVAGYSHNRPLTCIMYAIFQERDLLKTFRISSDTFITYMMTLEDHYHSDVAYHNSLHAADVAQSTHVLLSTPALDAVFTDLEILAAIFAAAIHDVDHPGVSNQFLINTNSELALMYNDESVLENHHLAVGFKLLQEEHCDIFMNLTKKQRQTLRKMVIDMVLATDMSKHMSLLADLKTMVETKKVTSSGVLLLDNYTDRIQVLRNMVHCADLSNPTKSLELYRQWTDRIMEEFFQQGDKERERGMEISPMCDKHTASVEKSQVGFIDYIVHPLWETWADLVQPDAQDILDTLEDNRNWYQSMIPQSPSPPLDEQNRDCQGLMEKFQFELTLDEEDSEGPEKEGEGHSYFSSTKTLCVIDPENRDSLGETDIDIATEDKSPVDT

| Compound | activation (PDE inhibition) |
| --- | --- |
| O=S(=O)(O)CCCc1cccc2ccccc12 | -1.28% (inactive) |
| CC(C)(Oc1ccc(-c2cccc3ccccc23)cc1)C(=O)O | 13.4% (inactive) |
| O=[N+]([O-])c1cc(Cc2cc([N+](=O)[O-])c3cccnc3c2O)c(O)c2ncccc12 | 0.57% (inactive) |
| O[C@@H](COc1cccc2ccccc12)CN1CCOCC1 | -1.08% (inactive) |
| FC(F)(F)c1nc(SCc2ccc(Cl)cc2)n[nH]1 | 5.47% (inactive) |
| O=C1c2ccccc2-c2ccc(NC(=O)[C@H]3CCCC[C@@H]3C(=O)O)cc21 | 3.93% (inactive) |
| CCOC(=O)C1=C(C)NC(=O)N[C@@H]1c1coc2cc(C)cc(C)c2c1=O | 5.67% (inactive) |
| OCCCSCCO | 3.77% (inactive) |
| CC1=N[C@@](C)(COC(=O)[C@]2(C)N[C@](C)(CO)CO2)COC1=O | -7.29% (inactive) |
| NCC[C@H](N)C(=O)O | -8.96% (inactive) |
| O=S(=O)(c1ccccc1)N1CN2CN(C1)CN(S(=O)(=O)c1ccccc1)C2 | 7.29% (inactive) |
| NC(=O)Nc1n[nH]c(-c2ccccc2)n1 | 2.64% (inactive) |
| C[C@@]1(C(=O)O)CCC[C@@H]1C(=O)O | -4.81% (inactive) |
| CCOC(=O)C(C)(C)[C@H](O)C(C)C | 6.55% (inactive) |
| N=C(N)[C@H](N=Nc1ccccc1)C(N)=O | 3.4% (inactive) |
| O=C(Cn1ccc(=O)[nH]c1=O)Nc1ccc(C(=O)O)c(O)c1 | -12.2% (inactive) |
| N[C@@H](Cc1c[nH]c2ccc([N+](=O)[O-])cc12)C(=O)O | 12.7% (inactive) |
| Nc1nc(-c2cccc([N+](=O)[O-])c2)cc(-c2cc(-c3cccc([N+](=O)[O-])c3)nc(N)n2)n1 | 2.31% (inactive) |
| O=C(O)CC[C@@]1(c2ccccc2)NC(=O)NC1=O | -2.58% (inactive) |
| NS(=O)(=O)c1ccc(N=Nc2ccc(O)c(C(=O)O)c2)cc1 | 2.31% (inactive) |
